Test results published in PubChem BioAssay (NCATS).
Results filed as inconclusive are left out. Entries that show only a call come without a potency. A number with no mark means an inactive call. Calls of active or inactive are those of the source. The call rests on the fitted dose curve; in most records, active means well fitted inhibition curve with a large enough effect; inconclusive means small, poorly fitted or top-dose-only effect; inactive means flat fitted curve, though single readings scatter.

Tested on: HaCat
Assay: Cytotoxic Profiling of Annotated Libraries Using Quantitative High-Throughput Screening (AID 1296008); further: nearly all actives have a fitted effect of over 60% in size
Conditions: Five cell lines viability, CellTiter-Glo ATP luminescence, 48-72 h; max response: stronger effect = lower value
How it was run: (§1)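 Cells exposed to compounds for 48 or 72 hr at 37 degrees Celsius. Viability read as ATP-coupled luminescence with CellTiter-Glo after 10 min at room temperature.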
Potency means the concentration at half of the fitted maximal effect.

| SMILES | outcome |
| --- | --- |
| COc1cc2c(cc1-c1c(C)noc1C)ncc1[nH]c(=O)n(C(C)c3ccccn3)c12 (centres undefined) | inactive |
| C/C=C/CCC1Cc2cc(O)c(CCCC)c(O)c2C(=O)O1 (centres undefined) | inactive |
| Cc1nnc(-c2ccc(-c3ccc(C(=O)Nc4ccc(O)c(N5CCN(C)CC5)c4)cc3)c(C)c2)o1 | inactive |
| Cc1nc(Nc2ccc(F)cc2)nc(N2CCc3ccccc3C2C)c1C (centres undefined) | inactive |
| CC(C)(O)C1CC(=O)C2(C)C(CCC3(C)C(c4ccoc4)OC(=O)C4OC432)C12CCC(=O)OC2 (centres undefined) | inactive |
| O=C(NCc1nc2ccccc2c(=O)n1-c1ccc(F)cc1)Nc1ccc(Cl)c(C(F)(F)F)c1 | inactive |
| Cc1cc(C)cc(-c2cnc3cc(Cl)c(-c4cccc(O)c4)cc3c2OCCCN)c1 | inactive |
| CCOC(=O)c1ccc(OCCC2CCN(c3ccc(C)nn3)CC2)cc1 | inactive |
| O=C(NO)c1ccc(CC(=O)N(CCO)c2ccccc2)cc1 | inactive |
| N#Cc1ccc(N2N=C3c4ccc(C(=O)O)cc4CC[C@@H]3[C@@H]2C2CCCC2)cc1Cl | inactive |
| Cc1c(Cl)cccc1S(=O)(=O)Nc1nc(NCCc2ccccc2)nc2c1CN(Cc1ccccc1)CC2 | inactive |
| O=S(=O)(c1ccccc1)N(CC(F)(F)F)c1ccc(C(O)(C(F)(F)F)C(F)(F)F)cc1 | inactive |
| O[C@@](Cc1ncc(CC2(C(F)(F)F)CC2)[nH]1)(c1ccc(-n2cccn2)cc1)C(F)(F)F | inactive |
| COC(=O)CC(O)CC(O)/C=C/c1c(C)ccc2c1C(OC(C)=O)CC(C)C2 (centres undefined) | inactive |
| Cc1onc(-c2ccccc2)c1C(=O)N1CCN(c2ccc([N+](=O)[O-])cc2Cl)CC1 | inactive |
| C[C@]12CC[C@@H]3c4ccc(O)c(O)c4CC[C@H]3[C@@H]1CCC2=O | inactive |

| SMILES | outcome |
| --- | --- |
| CC(C)C[C@@H](C(=O)N[C@@H](Cc1ccc(OCc2ccccc2)cc1)C(=O)NC(C)(C)C)N(C)Cc1ccc(C(C)(C)C)cc1 | inactive |
| COc1cc(C(=O)O)ccc1NC(=O)C1NC(CC(C)(C)C)C(C#N)(c2ccc(Cl)cc2F)C1c1cccc(Cl)c1F (centres undefined) | inactive |
| Cc1cc(C(=O)Cn2cc(C#N)ccc2=O)c(C)n1Cc1ccccc1 | inactive |
| O=C(COc1ccc2ccccc2c1Br)Nc1cccnc1 | inactive |
| O=C(Nc1ccc(Cl)cc1)Nc1cccc(-c2cccc(N3CCCC3)n2)c1 | inactive |
| C=C1/C(=C/C=C2\CCC[C@]3(C)[C@@H]([C@H](C)/C=C/[C@@H](C)C(C)C)CC[C@@H]23)C[C@@H](O)C[C@@H]1O | inactive; activator |
| CNc1nc(NCc2ccc(NS(C)(=O)=O)cc2Cl)cc(-c2ccccn2)n1 | inactive |
| CN(C)C(CCOc1cccc2ccccc12)c1ccccc1 (centres undefined) | inactive |
| CN(C)C(=O)C(=O)c1cn(C)c2cc(Cl)c(C(=O)N3CCC(Cc4ccc(F)cc4)CC3)cc12 | inactive |
| CCC(C)C(=O)O[C@H]1[C@H](O)[C@@]2(COC(C)=O)C(CC1(C)C)C1=CCC3[C@@]4(C)CC[C@H](O[C@@H]5O[C@H](C(=O)O)[C@@H](O)[C@H](O)[C@H]5O)[C@@](C)(CO)C4CC[C@@]3(C)[C@]1(C)C[C@@H]2O (some centres undefined) | inactive |
| COc1ccccc1OCCNCC(O)CCOc1cccc2[nH]c3ccccc3c12 (centres undefined) | inactive |
| CCN(CC)CCCS(=O)(=O)N[C@H](CCc1ccccc1)c1nc(Cc2ccc(Br)cc2)no1 | inactive |
| O=C(NCCCCN1CCN(c2cccc(Cl)c2Cl)CC1)c1cc2ccccc2s1 | inactive |
| CC(C)(O)c1ccn2c(-c3ccc(F)c(-c4ccc(F)cc4C#N)c3)cnc2c1F | inactive |
| CCN1C(C)(C)CC(Oc2ccc(C(=O)Nc3ccc(NC(=O)Nc4cc(C(C)(C)C)on4)cc3)nc2)CC1(C)C | inactive |
| Clc1ccc(Cn2c(Cc3ccccc3)nc3ccccc32)cc1 | inactive |

Tested on: KB-3-1
Assay: as above
Conditions: Five cell lines viability, CellTiter-Glo ATP luminescence, 48-72 h; max response: stronger effect = lower value
How it was run: as §1

| SMILES | max response [%] | Potency |
| --- | --- | --- |
| CC(C)=CCC[C@](C)(O[C@@H]1O[C@H](CO[C@@H]2OC[C@@H](O)[C@H](O)[C@H]2O)[C@@H](O)[C@H](O)[C@H]1O)[C@H]1CC[C@]2(C)[C@@H]1[C@H](O)C[C@@H]1[C@@]3(C)CC[C@H](O[C@@H]4O[C@H](CO)[C@@H](O)[C@H](O)[C@H]4O)C(C)(C)[C@@H]3CC[C@]12C | 5.08 |  |
| Cc1c(NC(=O)OCC2COCCN2)cn2ncnc(Nc3ccc4c(cnn4Cc4cccc(F)c4)c3)c12 (centres undefined) | -18.9 |  |
| O=C(Nc1cccc2cccnc12)c1ccc(N2C(=O)[C@@H]3C4C=CC(C4)[C@@H]3C2=O)cc1 | -2.67 |  |
| CNc1nc(Nc2ccc(C(=O)N3CCOCC3)cc2OC)nc2[nH]cc(Cl)c12 |  | 10.3 µM (active) |
| COc1ccc(CCCN2CCC(COC(c3ccccc3)c3ccccc3)CC2)cc1 | -17.2 |  |
| CCCCc1c(-c2ccc(OC)cc2)[nH]c2nccnc12 | 2.93 |  |
| COc1ccc([C@H]2Cc3cccc(O)c3C(=O)O2)cc1OC | 2.52 |  |
